Only some compounds are listed: those with a hit (about 19% of all), similar ones and a draw of the others.
SARS PLpro yeast – qHTS of Yeast-based Assay for SARS-CoV PLP; AID 485353, 2010; S. cerevisiae expressing SARS-CoV PLpro, growth rescue; 330,000 compounds, 0.19% hits; Potency, µM (top dose mostly 32.9 µM), hits mostly activators; calls by dose curve; note: nearly all actives have a fitted effect of over 55% in size
Pf growth 48h – Primary qHTS for delayed death inhibitors of the malarial parasite plastid, 48 hour incubation; P. falciparum luciferase growth in erythrocytes, 48 h; Potency, µM (doses to about 28.7 µM), most hits filed as inhibitors; 310,000 compounds, 5.9% hits; AID 504832, 2011
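Here the parasites carry a stable luciferase gene and grow inside erythrocytes in Albumax-based RPMI medium with compound for one erythrocytic cycle. Activity is scored as loss of luminescent signal.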
AMA1 RON2 block – qHTS for Inhibitors of AMA1-RON; Towards Development of Antimalarial Drug Lead: Primary Screen; Plasmodium falciparum AMA1 (3D7) - RON2 peptide interaction; AlphaScreen AMA1-biotinylated RON2 peptide binding; Potency, µM (highest dose often 58.2 µM), hits mostly inhibitors; 360,000 compounds, 0.2% hits; AID 720542, 2013; note: nearly all actives have a fitted effect of over 45% in size
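AMA1 (3D7) with his tag at 25 nM final met compounds first, then biotinylated RON2 peptide at 25 nM; detection used donor plus acceptor beads, 10 µg/mL apiece, read by AlphaScreen after 30 min at room temperature.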
Pf growth 96h – Primary qHTS for delayed death inhibitors of the malarial parasite plastid, 96 hour incubation. P. falciparum luciferase reporter growth, 96 h. 320,000 compounds, 6.9% hits. Potency, µM (doses to about 28.7 µM), usual class: inhibitors
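Plates of compound plus infected erythrocytes (2% hematocrit, 0.05% parasitemia final) incubate 96 hours, 37 C, 5% CO2. Detection reagent added; reduced luminescence from the parasites' luciferase reporter flags inhibition.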
CHX counter – Cycloheximide Counterscreen for Small Molecule Inhibitors of Shiga Toxin; cell reporter, cycloheximide protein synthesis inhibition counterscreen; max response, %; 300,000 compounds, 12% hits; in the data active = max response mostly above about 13%, no sharp cut-off; inactive = mostly below about 14%; note: read at 38.3 µM for the half of the compounds with a filed dose
Shiga inhibitor – A qHTS for Small Molecule Inhibitors of Shiga Toxin; Vero cells, Shiga toxin protein synthesis inhibition reporter; AID 2315, 2010; inhibition, % at 38.7 µM; 290,000 compounds, 9.2% hits; in the data active = inhibition mostly above about 28%, no sharp cut-off; inactive = mostly below about 43%
Each line names hits and unclear results; the compound was inactive in the other large screens; ! = repeats disagree. Unless noted, calls come from the whole dose curve; as a rule, active = well fitted curve in the direction sought with a large enough effect; inconclusive = small, poorly fitted or top-dose-only effect, or another doubt; inactive = no such curve, though single readings can be large; an effect the other way counts as inactive or inconclusive.

CC(C)(CO)NC(=S)NCc1ccco1	Pf growth 48h inconclusive
Cc1ccc2nc(NC(=O)CSc3nc4c(c(=O)n3C)SC(C)C4)sc2c1 (configuration not stated)	Pf growth 48h inconclusive, Pf growth 96h inconclusive
O=C(C[C@@H]1C[C@H]2c3cc(NC(=O)Nc4ccccc4F)ccc3O[C@H]2[C@H](CO)O1)NCC(F)(F)F	none (no result: SARS PLpro yeast, Pf growth 48h, Pf growth 96h, CHX counter, Shiga inhibitor)
CSc1nc2ccccc2c(=O)n1C1CCCCC1	Pf growth 96h 1.5µM
CCOC(=O)C1CCN(c2nc3ccccc3nc2C(C#N)C(=O)NCCc2ccccc2)CC1 (configuration not stated)	Pf growth 96h 9.3µM, CHX counter 49 (no result: AMA1 RON2 block)
COc1ccc(CS(=O)(=O)CC2(O)CCN(C(=O)c3cccc(C(F)(F)F)c3)CC2)cc1	Pf growth 48h 15µM
O=C1Nc2cc(Br)ccc2C1(O)c1ccccc1O (configuration not stated)	Pf growth 48h inconclusive, Pf growth 96h inconclusive
COCCn1cnc2c1-c1ccc(OC)c(c1)OC/C=C\COc1cccc-2c1	none (no result: SARS PLpro yeast, Pf growth 48h, AMA1 RON2 block, Pf growth 96h)
N/C(=N\N=C\c1ccc(Br)o1)c1nonc1N	CHX counter 47, Shiga inhibitor 82
CC1CCN(C(=O)CS(=O)(=O)Cc2ccccc2)CC1	CHX counter 35, Shiga inhibitor 77
COC(=O)[C@@]1(Cc2ccc(F)cc2)[C@H]2c3cc(C(=O)N(C)C)n(Cc4ccc(C)c(F)c4F)c3C[C@H]2CN1C(=O)c1ccccc1	none (no result: SARS PLpro yeast, Pf growth 48h, Pf growth 96h, CHX counter, Shiga inhibitor)
COc1ccccc1N=c1oc2c(OC)cccc2cc1C(=O)NCc1ccco1	Pf growth 96h inconclusive, CHX counter 48.5, Shiga inhibitor 114.6
CCOC(=O)c1c(C)n(Cc2ccco2)c2c1cc(O)c1ccccc12	Pf growth 48h 3.7µM (no result: Pf growth 96h)
CCN(CC)S(=O)(=O)c1cc(NC(=O)COC(=O)CCC(=O)c2ccc(F)cc2)ccc1C	none
Cc1ccc(NC(=O)c2cc(-c3ccc(C)c(C)c3O)n[nH]2)cc1C	Pf growth 48h inconclusive, Pf growth 96h inconclusive
Cc1cc(CN2CCCC(C(=O)Nc3ccc(-c4nc5ccccc5[nH]4)cc3)C2)n[nH]1 (configuration not stated)	Pf growth 48h inconclusive, CHX counter 28.8
Cc1cnc(NC(=O)c2sc(Nc3ccccc3)nc2N)o1	CHX counter 28, Shiga inhibitor 90
c1ccc(SCc2nc3ccccc3[nH]2)nc1	CHX counter 26, Shiga inhibitor 60 (no result: Pf growth 96h)
COc1ccc(C2CC3(CC(C)(C)NC(=S)N3)Oc3cc(O)cc(C)c32)cc1 (configuration not stated)	Pf growth 48h inconclusive, Pf growth 96h 4.1µM
COc1cccc(C(C(=O)NC2CCCC2)N(Cc2cccnc2)C(=O)Cc2cccs2)c1 (configuration not stated)	Pf growth 48h inconclusive, Pf growth 96h inconclusive
CCN(c1ccccc1)S(=O)(=O)c1ccc(Cl)c(C(=O)NCC2CCCO2)c1 (configuration not stated)	none
COc1ccccc1NC(=O)C(=O)N/N=C/c1ccc([N+](=O)[O-])s1	Pf growth 48h 2.62µM, Pf growth 96h 1.65µM
CCOC(=O)c1c(C)n(C)c2ccc(OCC(N)=O)cc12	Pf growth 96h 10µM
COC(=O)N/N=C/c1cccs1	Pf growth 96h inconclusive
CCCC[C@@H]1C=C(C(=O)O)[C@H](c2ccc(Br)cc2)N1S(=O)(=O)c1ccc(C)cc1	none (no result: Pf growth 48h, Pf growth 96h, CHX counter, Shiga inhibitor)
O=C(NC1CCCN(Cc2ccc(Cl)cc2)C1)c1ccccc1-c1ncc[nH]1 (configuration not stated)	Pf growth 48h inconclusive, Pf growth 96h inconclusive
CCOC(=O)N1CCN(CC(=O)c2ccc(O)c(C)c2O)CC1	CHX counter 31.4
Cc1cccc(-c2ncc(S(=O)(=O)C(C)(C)C)c(N)n2)c1	CHX counter 11.3
COc1ccc(NC(=O)c2ccc(COCC(F)(F)C(F)F)cc2)cc1OC	Pf growth 96h inconclusive
CC(C)n1nnnc1SCC(=O)NCCc1ccccc1	CHX counter 16
COC(=O)[C@H]1[C@H](C(=O)OC)[C@@H](C(=O)OC)N(c2ccc(OC)cc2)[C@@H]1C(=O)OC	none
COc1ccc(N2C(=O)/C(=C/N(C)C)NC2=S)cc1	none
COc1c(-c2ccc(O)c(O)c2)oc2cc(O)cc(O)c2c1=O	AMA1 RON2 block inconclusive, CHX counter active
C#CCN(Cc1ccccc1)S(=O)(=O)C=C	none (no result: CHX counter, Shiga inhibitor)
N=C1SCC(=O)N1c1ncc(Cc2ccc(F)cc2)s1	Pf growth 48h inconclusive
O=C(CSc1nnnn1C1CCCC1)N1CCOCC1	Pf growth 96h inconclusive, CHX counter 36
OC(CN1CCCC1)Cn1ccc2ccccc21 (configuration not stated)	AMA1 RON2 block inconclusive
CC(C)(CC(=O)O)CC(=O)N1CCN(c2nc3cc(Cl)ccc3s2)CC1	none
CC1Cc2nc(SCC(=O)N3CCN(c4ccccc4)CC3)n(CCc3ccccc3)c(=O)c2S1 (configuration not stated)	Pf growth 48h 9.3µM, Pf growth 96h inconclusive
COc1ccc(C(=O)Nc2ccc(Cl)cc2C(=O)NCc2ccco2)cc1OC	Pf growth 48h 10.4µM, CHX counter 42.5, Shiga inhibitor 54.6
COCCCNC(=O)/C=C/[C@H]1O[C@@H](n2cnc3c(NC(=O)c4ccccc4)ncnc32)[C@H](O)[C@@H]1O	none (no result: SARS PLpro yeast, Pf growth 48h, Pf growth 96h, CHX counter, Shiga inhibitor)
Cc1ccccc1N=C(NO)c1nonc1N	none
CC(/C=N/N1CCN(c2ccccc2)CC1)=C\c1ccccc1	none
O=C(NCCCN1CCCC1)C1CCC(=O)N1C1CCCCC1 (configuration not stated)	none
Cc1ccc(NC(=O)CSc2nc3ccccc3nc2N2CCCC2)cc1	Pf growth 48h inconclusive, CHX counter 21, Shiga inhibitor 33
Cc1c(O)ccc(C(=O)CN2CCN(Cc3ccc4c(c3)OCO4)CC2)c1O	Pf growth 96h 11.7µM
Cc1ccc(-c2c[n+](Cc3ccc(Cl)c(Cl)c3)c3n2CCC3)cc1	Pf growth 48h 1.7µM, Pf growth 96h 0.19µM
O=[N+]([O-])c1cccc(S(=O)(=O)N2CCCCC2c2cccnc2)c1 (configuration not stated)	Pf growth 48h inconclusive, Pf growth 96h inconclusive
Nc1nc2ncc(C(=O)c3cc(F)ccc3O)cc2s1	Pf growth 96h inconclusive
CC(C)Oc1cccc(C(=O)NC(=S)Nc2cccc(NC(=O)c3ccccc3Cl)c2)c1	Pf growth 96h inconclusive
Cc1ccc([C@H]2C[C@H](n3cc(C4CC4)nn3)[C@@H](O)CN2C(=O)c2cccs2)cc1	none (no result: SARS PLpro yeast, Pf growth 48h, Pf growth 96h, CHX counter, Shiga inhibitor)
CCN(CC)C(=N)/C(C#N)=N/Nc1ccc(C)cc1	CHX counter 44, Shiga inhibitor 87
Cc1cc(C)c(O)c(-c2cc(C(=O)Nc3ccc(S(=O)(=O)N4CCOCC4)cc3)[nH]n2)c1	Pf growth 48h 5.86µM (no result: Pf growth 96h)
Cc1c(C(=O)Nc2ccc(Cl)cc2)c2ccccn2c1C(=O)c1ccccc1	Pf growth 48h inconclusive, Pf growth 96h inconclusive
CCOC(=O)CNC(=S)N(CCCN1CCN(C)CC1)Cc1cccs1	none
COC(=O)c1cc(NC(=O)c2ccccc2)c(=O)oc1C/C=N\OCc1ccc(Cl)cc1Cl	Pf growth 96h inconclusive (no result: Pf growth 48h)
CCc1cc2c(=O)c(-c3nc4ccccc4n3C)coc2c(CN2CCCCC2)c1O	Pf growth 96h 2.94µM
Fc1ccc2c(c1)C(c1ccncc1)=NNC(c1ccccc1)=N2	Pf growth 48h inconclusive, Pf growth 96h inconclusive, CHX counter 62, Shiga inhibitor 72
